# From PubChem BioAssay (Tox21)
# A number with no mark means an inactive call. Results filed as inconclusive are left out. Where a call stands in place of a potency, no number is given. The source made the active and inactive calls. Unless noted, calls follow the shape of the dose curve; as a rule, active = well fitted curve in the direction sought with a large enough effect in the repeat runs; inconclusive = weak or mixed curves; inactive = no such curve, though single readings can be large; an effect the other way counts as inactive or inconclusive.
# What was measured:
# [1] = qHTS assay to identify small molecule agonists of the hypoxia (HIF-1) signaling pathway - cell viability counter screen (AID 1224844; calls by dose curve; also: nearly all actives have a fitted effect of over 50% in size; also: potency is read from the fitted curve at half-maximal effect)
# In short: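 Viability counter screen: HRE-bla ME-180 cells plated 5 hrs before compound addition, treated 17 hrs at 37C and 5% CO2, then CellTiter-Glo added after the FRET reporter read; luminescence after 30 min.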
# [2] = qHTS assay to identify small molecule agonists of H2AX (AID 1224845; active = well fitted activation curve with a large enough effect in the signal ratio in the repeat runs, not every such curve was filed as active; the % refers to the signal ratio)
# In short: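 Wild-type CHO-K1 cells plated overnight, then exposed 3 hr at 37C to compounds at 15 concentrations (0.76% DMSO). Lysed, then HTRF anti-pH2AX(S139)-cryptate/anti-H2AX-d2 detection after 24 hr at room temperature; emissions 665 and 620 nm.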
# [3] = qHTS assay to identify small molecule agonists of the hypoxia (HIF-1) signaling pathway (AID 1224846; active = well fitted activation curve with a large enough effect in the signal ratio in the repeat runs, not every such curve was filed as active; the % refers to the signal ratio)
# In short: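 Agonist mode reporter screen. ME-180 cells stably expressing bla under HRE control received test compounds in DMSO for 17 hrs (37C, 5% CO2), and beta-lactamase activity was then detected with the CCF4-AM FRET substrate.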
# [4] = qHTS RealTime-Glo MT Cell Viability Assay in HepG2 cells - 24 hour (AID 1224867); also: nearly all actives have a fitted effect of over 50% in size
# In short: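 Cells + NanoLuc/prosubstrate dispensed (600 cells/well) → 5 h at 37 C/5% CO2 → compounds in DMSO transferred → 40 h incubation at 37 C, luminescence read at 0, 8, 16, 24, 32, 40 h.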
# [5] = qHTS RealTime-Glo MT Cell Viability Assay in HEK293 cells - 32 hour (AID 1224868); also: nearly all actives have a fitted effect of over 50% in size; also: potency is read from the fitted curve at half-maximal effect; as to activity change, negative = cytotoxic: top concentration of the series differs between compounds
# In short: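 Tox21 10K qHTS, HEK293, 600 cells/well, RealTime-Glo reagent co-dispensed with cells; 5 h preincubation, compound by pintool, 37 C, luminescence at 0–40 h.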
# [6] = A CellTox Green Cytotoxicity Assay to monitor cytotoxicity in HEK293 cells - 0 hour (AID 1224869); also: nearly all actives have a fitted effect of over 50% in size
# In short: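 Dead-cell fluorescence measured kinetically: asymmetric cyanine dye, HEK293, 600 cells/well, 5 h settle, 23 nL cpd/DMSO, 37 C, reads 0–40 h every 8 h.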
# [7] = qHTS RealTime-Glo MT Cell Viability Assay in HepG2 cells - 40 hour (AID 1224870); also: nearly all actives have a fitted effect of over 50% in size
# In short: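 HepG2 cells mixed with RealTime-Glo MT reagents (NanoLuc plus cell-permeant prosubstrate) were seeded at 600 cells/well, incubated 5 h at 37 C/5% CO2, then pinned with compounds in DMSO; nonlytic luminescence tracked viability during 40 h treatment.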
# [8] = qHTS assay to identify small molecule agonists of H2AX - cell viability counter screen (AID 1224847; calls by dose curve; also: top concentration of the series differs between compounds; nearly all actives have a fitted effect of over 30% in size)
# In short: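 After overnight plating of 1000 CHO-K1 cells per well, a 15-concentration compound series was applied for 3 hr at 37C. Luminescence from CellTiter-Glo, read following 30 min at room temperature, reflected cell viability.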
# [9] = qHTS assay to identify small molecule antagonists of the estrogen related receptor (ERR) signaling pathway from Tox21 library (AID 1224848); also: nearly all actives have a fitted effect of over 50% in size
# In short: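 Tox21 10K compounds in DMSO tested for ERR pathway antagonism in NTP's ERR cell line; 18 h, 37 C exposure; ONE-Glo luminescence.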
# [10] = qHTS assay to identify small molecule agonists of the estrogen related receptor (ERR) signaling pathway from Tox21 library (AID 1224849; calls by dose curve; also: nearly all actives have a fitted effect of over 15% in size); settings: ERR reporter cell line, ONE-Glo luciferase, 18 h; at 92.4 µM (top of the series) unless noted
# In short: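 Quantitative HTS in agonist format: NTP ERR cell line, compounds transferred in DMSO after 6 h plating, 18 h incubation at 37 C, ONE-Glo luminescence endpoint.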
smiles,measurement,setting,value
COC(=O)C(c1ccccc1)C1CCCCN1 (stereo not drawn),Potency,[1],inactive
same,Potency,[2],inactive
same,outcome,[3],inactive
same,Potency,[4],inactive
same,Potency,[5],inactive
same,Potency,[6],inactive
same,Potency,[7],inactive
CC(C)(C)NCC(O)c1cc(Cl)c(N)c(Cl)c1 (stereo not drawn),Potency,[1],inactive
same,Potency,[2],inactive
same,Potency,[8],inactive
same,Potency,[9],inactive
same,"activity change, positive = activation",[10],6.3% [at 42.5 µM]
same,Potency,[4],inactive
same,Potency,[5],inactive
same,Potency,[6],inactive
same,Potency,[7],inactive
CCCCOC(=O)[C@@H](C)Oc1ccc(Oc2ccc(C#N)cc2F)cc1,Potency,[1],inactive
same,Potency,[2],inactive
same,Potency,[8],inactive
same,Potency,[9],inactive
same,"activity change, positive = activation",[10],-5.11%
same,Potency,[4],inactive
same,Potency,[5],21.7 µM (active)
same,Potency,[6],inactive
same,Potency,[7],inactive
ClC(Br)Br,Potency,[1],inactive
same,Potency,[2],inactive
same,Potency,[8],inactive
same,Potency,[9],inactive
same,"activity change, positive = activation",[10],1.41%
same,Potency,[4],inactive
same,Potency,[5],inactive
same,Potency,[6],inactive
same,Potency,[7],inactive
CCC/C(=N\OCC)C1=C(O)CC(CC(C)SCC)CC1=O (stereo not drawn),Potency,[1],inactive
same,Potency,[2],inactive
same,outcome,[3],inactive
same,Potency,[4],inactive
same,Potency,[6],inactive
same,Potency,[7],inactive
CC(C=O)Cc1ccc2c(c1)OCO2 (stereo not drawn),Potency,[1],inactive
same,Potency,[2],inactive
same,outcome,[3],inactive
same,Potency,[4],inactive
same,Potency,[5],inactive
same,Potency,[6],inactive
same,Potency,[7],inactive
CN(N=O)C(N)=O,Potency,[1],inactive
same,Potency,[2],inactive
same,outcome,[3],inactive
same,Potency,[4],inactive
same,Potency,[5],inactive
same,Potency,[6],inactive
same,Potency,[7],inactive
O=C(Nc1ccccc1)c1ccccc1I,Potency,[1],inactive
same,Potency,[2],inactive
same,outcome,[3],inactive
same,Potency,[4],inactive
same,Potency,[5],inactive
same,Potency,[6],inactive
same,Potency,[7],inactive
O=C(CCN1CC1)OCC(CO)(COC(=O)CCN1CC1)COC(=O)CCN1CC1,Potency,[1],inactive
same,Potency,[2],inactive
same,outcome,[3],inactive
same,Potency,[4],inactive
same,Potency,[5],inactive
same,Potency,[6],inactive
same,Potency,[7],inactive
CCOP(=S)(OCC)Oc1ncn(-c2ccccc2)n1,Potency,[1],inactive
same,Potency,[2],inactive
same,outcome,[3],inactive
same,Potency,[4],inactive
same,Potency,[6],inactive
same,Potency,[7],inactive
C[C@]1(O)CC[C@H]2[C@@H]3CCC4=CC(=O)CC[C@]4(C)[C@@]3(F)[C@@H](O)C[C@@]21C,Potency,[1],inactive
same,Potency,[2],inactive
same,outcome,[3],inactive
same,Potency,[4],inactive
same,Potency,[5],inactive
same,Potency,[6],inactive
same,Potency,[7],inactive
COP(=S)(OC)Oc1ccc(S(N)(=O)=O)cc1,Potency,[1],inactive
same,Potency,[2],inactive
same,outcome,[3],inactive
same,Potency,[5],inactive
same,Potency,[6],inactive
same,Potency,[7],inactive
CCCCOC(=O)c1ccccc1N,Potency,[1],inactive
same,Potency,[2],inactive
same,outcome,[3],inactive
same,Potency,[4],inactive
same,Potency,[5],inactive
same,Potency,[6],inactive
same,Potency,[7],inactive
[As]#[In],Potency,[1],inactive
same,Potency,[2],inactive
same,Potency,[8],inactive
same,Potency,[9],inactive
same,"activity change, positive = activation",[10],0.493%
same,Potency,[4],inactive
same,Potency,[6],inactive
same,Potency,[7],inactive
CC1=C(C(=O)O)N2C(=O)[C@@H](N)[C@H]2SC1,"activity change, negative = cytotoxicity",[1],0.296% [at 15.8 µM]
same,activation (H2AX phosphorylation),[2],-1.16% [at 31.6 µM]
same,"activity change, negative = cytotoxicity",[8],-3.1% [at 31.6 µM]
same,"activity, negative = inhibition",[9],6% [at 19 µM]
same,"activity change, positive = activation",[10],3.36% [at 19 µM]
same,"activity change, negative = cytotoxicity",[4],0.806% [at 15.8 µM]
same,"activity change, negative = cytotoxic",[5],1.51% [at 15.8 µM]
same,cytotoxicity,[6],-3.35% [at 15.8 µM]
same,"activity change, negative = cytotoxic",[7],1.44% [at 15.8 µM]
CSc1nc(N=[N+]=[N-])nc(NC(C)C)n1,Potency,[1],inactive
same,Potency,[2],inactive
same,outcome,[3],inactive
same,Potency,[4],inactive
same,Potency,[6],inactive
same,Potency,[7],inactive
C1CCC(C2CCCCC2)CC1,Potency,[1],21.9 µM (active)
same,Potency,[2],inactive
same,Potency,[8],inactive
same,Potency,[9],inactive
same,"activity change, positive = activation",[10],-6.98%
same,Potency,[4],inactive
same,Potency,[6],inactive
same,Potency,[7],inactive
Cc1nnc2n1-c1sc(CCC(=O)N3CCOCC3)cc1C(c1ccccc1Cl)=NC2,Potency,[1],inactive
same,Potency,[2],inactive
same,Potency,[8],inactive
same,Potency,[9],inactive
same,"activity change, positive = activation",[10],1.19% [at 42.5 µM]
same,Potency,[4],inactive
same,Potency,[5],inactive
same,Potency,[6],inactive
CNC(=O)Oc1c(C(C)(C)C)cc(C)cc1C(C)(C)C,Potency,[1],inactive
same,Potency,[2],inactive
same,outcome,[3],inactive
same,Potency,[4],inactive
same,Potency,[5],inactive
same,Potency,[6],inactive
CC1=NNC(=O)N(/N=C/c2cccnc2)C1,Potency,[1],inactive
same,Potency,[2],inactive
same,Potency,[8],inactive
same,Potency,[9],inactive
same,"activity change, positive = activation",[10],-0.152%
same,Potency,[4],inactive
same,Potency,[5],inactive
same,Potency,[6],inactive
same,Potency,[7],inactive
c1cc2c(c(N3CCNCC3)c1)OCCO2,Potency,[1],inactive
same,Potency,[2],inactive
same,outcome,[3],inactive
same,Potency,[4],inactive
same,Potency,[5],inactive
same,Potency,[6],inactive
same,Potency,[7],inactive
ClC(Cl)(Cl)C(Cl)(Cl)Cl,Potency,[1],inactive
same,Potency,[2],inactive
same,outcome,[3],inactive
same,Potency,[4],inactive
same,Potency,[5],inactive
same,Potency,[6],inactive
same,Potency,[7],inactive
CCCCN(CCCCO)N=O,Potency,[1],inactive
same,Potency,[2],inactive
same,Potency,[8],inactive
same,Potency,[9],inactive
same,"activity change, positive = activation",[10],-8.16%
same,Potency,[4],inactive
same,Potency,[5],inactive
same,Potency,[6],inactive
same,Potency,[7],inactive
COC(C)(C)C,Potency,[1],inactive
same,Potency,[2],inactive
same,outcome,[3],inactive
same,Potency,[4],inactive
same,Potency,[5],inactive
same,Potency,[6],inactive
same,Potency,[7],inactive
